In PubChem BioAssay AID1159580 (chemical genetic matrix, 2015):
In all, about 5,500 compounds went through this assay and about 2,000 (36%) were called active. Inconclusive results (about 18%) are left out. Rule as the data show it: active = normalized growth mostly below about 0.91 (no sharp cut-off); inconclusive = no clear call, values can overlap the other calls; inactive = mostly above about 0.92. This is one part of the list.

Test: chemical genetic growth profiling, strain panel (AID 1159580);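 also: tested at 20 µM; growth read once vehicle control cultures reached saturation at 30 °C; 1 = growth at the plate median or of vehicle wells; lower values mean less growth of the strain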
Conditions: S. cerevisiae deletion strains, growth OD

Measured: normalized growth

CC1(C)O[C@@H]2CC3C4CCC5=CC(=O)C=C[C@]5(C)C4[C@@H](O)C[C@]3(C)[C@]2(C(=O)CO)O1 (some centres not stated)
inactive: locus YAL021C, strain ccr4, active compounds read low 1.01 | locus YAL026C, strain drs2, active compounds read low 1.01 | locus YAL030W, strain snc1, active compounds read low 1.01 | locus YBL061C, strain skt5, active compounds read low 1 | locus YBR009C, strain hhf1, active compounds read low 1.01 | locus YBR023C, strain chs3, active compounds read low 1 | locus YBR171W, strain sec66, active compounds read low 0.994 | locus YBR231C, strain swc5, active compounds read low 1.01 | locus YBR279W, strain paf1, active compounds read low 1.01 | locus YCL011C, strain gbp2, active compounds read low 1 | locus YCL016C, strain dcc1, active compounds read low 1.01 | locus YCL061C, strain MRC1, active compounds read low 0.999 | locus YCL069W, strain vba3, active compounds read low 0.995 | locus YCR088W, strain abp1, active compounds read low 0.993 | locus YDL005C, strain med2, active compounds read low 0.999 | locus YDL040C, strain nat1, active compounds read low 1 | locus YDR001C, strain nth1, active compounds read low 0.999 | locus YDR069C, strain doa4, active compounds read low 1 | locus YDR137W, strain rgp1, active compounds read low 0.998 | locus YDR159W, strain sac3, active compounds read low 1.02 | locus YDR195W, strain ref2 1 | locus YDR297W, strain sur2, active compounds read low 1 | locus YDR334W, strain swr1, active compounds read low 1.01 | locus YDR335W, strain msn5, active compounds read low 1.01 | locus YDR392W, strain spt3, active compounds read low 0.983 | locus YEL003W, strain gim4, active compounds read low 1.01 | locus YEL037C, strain rad23, active compounds read low 0.994 | locus YEL061C, strain CIN8 (second series), active compounds read low 1 | locus YER015W, strain faa2, active compounds read low 1.01 | locus YER016W, strain bim1, active compounds read low 0.995 | locus YER111C, strain swi4, active compounds read low 1 | locus YER155C, strain BEM2 (second series), active compounds read low 0.984 | locus YFR010W, strain ubp6, active compounds read low 0.996 | locus YGL167C, strain pmr1, active compounds read low 1.01 | locus YGL173C, strain kem1, active compounds read low 1.01 | locus YGL227W, strain vid30, active compounds read low 0.998 | locus YGL240W, strain doc1, active compounds read low 1.01 | locus YGL253W, strain hxk2, active compounds read low 1 | locus YHR013C, strain ard1, active compounds read low 1.02 | locus YHR027C, strain rpn1, active compounds read low 1.01 | locus YHR030C, strain SLT2, active compounds read low 0.988 | locus YHR079C, strain IRE1, active compounds read low 0.974 | locus YHR142W, strain chs7, active compounds read low 1.01 | locus YJL092W, strain hpr5, active compounds read low 0.997 | locus YJL095W, strain BCK1 (second series), active compounds read low 1.01 | locus YJL095W, strain BCK1, active compounds read low 0.985 | locus YJL115W, strain asf1, active compounds read low 1 | locus YJL129C, strain trk1, active compounds read low 1.03 | locus YJL154C, strain vps35, active compounds read low 0.996 | locus YJL164C, strain tpk1, active compounds read low 1.01 | locus YJL166W, strain qcr8, active compounds read low 1.01 | locus YJL187C, strain SWE1, active compounds read low 1 | locus YJR066W, strain TOR1, active compounds read low 0.95 | locus YKL160W, strain elf1, active compounds read low 1.02 | locus YKR026C, strain gcn3, active compounds read low 0.982 | locus YKR091W, strain srl3, active compounds read low 1.01 | locus YLL001W, strain dnm1, active compounds read low 1 | locus YLL026W, active compounds read low 1 | locus YLL041C, strain sdh2, active compounds read low 1 | locus YLR027C, strain aat2, active compounds read low 1.01 | locus YLR113W, strain HOG1, active compounds read low 0.963 | locus YLR221C, strain rsa3, active compounds read low 1.01 | locus YLR258W, strain gsy2, active compounds read low 1 | locus YLR262C, strain YPT6 (second series), active compounds read low 1.01 | locus YLR320W, strain mms22, active compounds read low 1.01 | locus YLR342W, strain FKS1, active compounds read low 1.02 | locus YLR357W, strain rsc2, active compounds read low 0.976 | locus YLR370C, strain arc18, active compounds read low 1.01 | locus YLR384C, strain iki3, active compounds read low 1.01 | locus YML120C, strain ndi1, active compounds read low 1.01 | locus YMR058W, strain fet3, active compounds read low 1.02 | locus YMR125W, strain sto1, active compounds read low 0.992 | locus YMR129W, active compounds read low 1.01 | locus YMR205C, strain PFK2, active compounds read low 0.978 | locus YMR231W, strain pep5, active compounds read low 1 | locus YNL071W, strain lat1, active compounds read low 0.998 | locus YNL183C, strain NPR1, active compounds read low 0.918 | locus YNL209W, strain ssb2, active compounds read low 1.02 | locus YNL248C, strain rpa49, active compounds read low 1.01 | locus YNL322C, strain KRE1 (second series), active compounds read low 0.998 | locus YNR049C, strain mso1, active compounds read low 1.01 | locus YOR001W, strain rrp6, active compounds read low 1.01 | locus YOR070C, strain gyp1, active compounds read low 1 | locus YOR080W, strain dia2, active compounds read low 1 | locus YOR083W, strain WHI5, active compounds read low 1.02 | locus YOR106W, strain vam3, active compounds read low 1 | locus YOR231W, strain MKK1, active compounds read low 0.983 | locus YOR265W, strain rbl2, active compounds read low 1.01 | locus YOR270C, strain vph1, active compounds read low 1.03 | locus YOR290C, strain snf2, active compounds read low 1.01 | locus YPL051W, strain arl3, active compounds read low 1 | locus YPL078C, strain atp4, active compounds read low 0.995 | locus YPL106C, strain sse1, active compounds read low 0.998 | locus YPL240C, strain hsp82, active compounds read low 1 | locus YPL256C, strain CLN2, active compounds read low 0.996

C=CCN1CC[C@]23c4c5ccc(O)c4O[C@@H]2/C(=N\N=C2\CC[C@@]4(O)C6Cc7ccc(O)c8c7[C@@]4(CCN6CC=C)[C@@H]2O8)CC[C@@]3(O)C1C5
inactive: locus YAL040C, strain CLN3, active compounds read low 1.01 | locus YCL061C, strain MRC1 (second series), active compounds read low 1 | locus YDR150W, strain NUM1, active compounds read low 1 | locus YDR363W, strain ESC2, active compounds read low 1.01 | locus YER002W, strain NOP16, active compounds read low 1 | locus YJR075W, strain HOC1, active compounds read low 1 | locus YMR307W, strain GAS1, active compounds read low 1.01 | locus YNL175C, strain NOP13, active compounds read low 0.988 | locus YNL197C, strain WHI3, active compounds read low 1.02 | locus YNL224C, strain SQS1, active compounds read low 1.01 | locus YOR083W, strain WHI5 (second series), active compounds read low 1.02 | locus YPL055C, strain LGE1, active compounds read low 0.982
